CHO-K1 Ca antag: counter-screen for M1 antagonists: effect in parental CHO-K1 cells | AID 602250 | inhibition, % at 3 µM | 360,000 compounds, 0.6% hits | ATP-induced calcium, Fluo-8 fluorescence;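 active = inhibition above a per-plate cutoff, the plate's mean sample inhibition plus 3 SD, cut at about 24% in these data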;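 also: 0% = DMSO plus EC80 ATP and 100% = DMSO alone without ATP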
CHRM1 antagonist: human CHRM1 antagonism | P11229 | CHO-K1 hM1, Fluo-8 calcium fluorescence, ACh EC80 antagonist | inhibition, % at 3 µM | 360,000 compounds, 1.3% hits | AID 588852;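 active = percent inhibition above its own plate's cutoff, namely the mean of that plate's compound wells plus 3 SD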;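 also: peak over basal fluorescence ratio during 140 s after agonist addition; 0% = ACh EC80 plus DMSO and 100% = DMSO alone without agonist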
Target sequence (P11229 whole entry, looked up): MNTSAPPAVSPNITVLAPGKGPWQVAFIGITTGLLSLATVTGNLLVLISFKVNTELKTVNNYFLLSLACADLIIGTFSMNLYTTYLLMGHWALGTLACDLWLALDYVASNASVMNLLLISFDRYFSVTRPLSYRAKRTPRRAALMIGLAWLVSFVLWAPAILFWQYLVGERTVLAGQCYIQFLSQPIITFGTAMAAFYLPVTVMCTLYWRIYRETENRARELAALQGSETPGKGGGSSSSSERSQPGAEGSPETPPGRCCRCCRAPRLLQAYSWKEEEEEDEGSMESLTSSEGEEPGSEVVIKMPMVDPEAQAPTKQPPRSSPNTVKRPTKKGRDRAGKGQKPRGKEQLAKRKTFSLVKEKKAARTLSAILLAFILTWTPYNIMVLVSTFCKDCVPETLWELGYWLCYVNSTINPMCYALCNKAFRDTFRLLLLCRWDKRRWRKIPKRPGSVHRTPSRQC
M1 ag: agonists of human M1 muscarinic receptor | P11229 | activation, % at 3 µM | AID 588814 | CHO-K1 hM1, Fluo-8 calcium fluorescence, agonist mode; 0% DMSO, 100% acetylcholine EC100 | 360,000 compounds, 0.33% hits;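 active = activation above the run's mean compound activation plus 3 SD, cut at about 16% in these data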;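 also: peak over basal fluorescence ratio within a 140 s kinetic read after compound addition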
M1 ag parental: M1 agonist counterscreen hit in parental CHO-K1 cells; activation, % at 3 µM; 360,000 compounds, 0.48% hits; AID 602248; Fluo-8 calcium fluorescence; scaled to maximal ATP response, vehicle zero; in the data active = activation above about 15%;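 also: untransfected CHO-K1 host cells lacking M1 receptor as counterscreen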
M1 PAM: potentiates human M1 receptor response to acetylcholine | 360,000 compounds, 0.088% hits | CHO-K1 hM1, Fluo-8 calcium fluorescence, ACh EC20; 0% = ACh EC20, 100% = maximal ACh | P11229 | activation, % at 3 µM; in the data active = activation above about 19%, passing the limit was not always enough
CHO-K1 Ca PAM: M1 PAM counterscreen hit in parental CHO-K1 cells; AID 602247; activation, % at 3 µM; ATP EC20, Fluo-8 calcium fluorescence; 0% at ATP EC20, 100% at ATP max; 360,000 compounds, 0.02% hits;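 active = activation above the run cutoff, the mean activation of all test compounds plus 3 SD, cut at about 40% in these data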;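 also: peak over basal fluorescence ratio in a 140 s read after ATP addition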
* marks the source's active call; other numbers are inactive results. This is a sample that favours compounds with a hit; in the whole collection about 2.3% have one here.

Screening COc1cc(C2NC(=S)NC(c3ccccc3)=C2C(C)=O)cc(Cl)c1OCC(=O)O (stereo not given) returned CHO-K1 Ca antag -10, CHRM1 antagonist -3, M1 ag -4, M1 ag parental 2, M1 PAM 5 and CHO-K1 Ca PAM 29.
`CCn1c(=O)[nH]c2cc(C(=O)Nc3cc(C)cc(C)c3)ccc2c1=O` gave CHO-K1 Ca antag 18, CHRM1 antagonist 5, M1 ag -3, M1 ag parental 0, M1 PAM -3 and CHO-K1 Ca PAM -11.
Screening CCC(C)NCCCOc1cc(Cl)ccc1Cl (stereo not given) returned CHO-K1 Ca antag 9, CHRM1 antagonist 33*, M1 ag -4, M1 ag parental 0, M1 PAM -14 and CHO-K1 Ca PAM 4.
For Cc1cc(C(=O)N2CCC2(C)C(=O)O)nn1C(C)(C)C (stereo not given) the results were CHO-K1 Ca antag 27*, CHRM1 antagonist -22, M1 ag -2, M1 ag parental 0, M1 PAM 5 and CHO-K1 Ca PAM -11.
O=C(Nc1ccc(Oc2ccccc2)nc1)C1CCN(Cc2cccc(F)c2)CC1 was read as CHO-K1 Ca antag 8, CHRM1 antagonist -1, M1 ag 3, M1 ag parental 24*, M1 PAM 3 and CHO-K1 Ca PAM -2.
`Clc1ccc(OCCCCCN2CCOCC2)cc1` gave CHO-K1 Ca antag -12, CHRM1 antagonist -5, M1 ag -9, M1 ag parental 2, M1 PAM -1 and CHO-K1 Ca PAM 9.
For COC(=O)c1cc(NC(=O)CN2CCc3cc4c(cc3C2)OCCCO4)cc(C(=O)OC)c1 the results were CHO-K1 Ca antag 2, CHRM1 antagonist -16, M1 ag -9, M1 ag parental -1, M1 PAM 7 and CHO-K1 Ca PAM 8.
COc1ccc(-c2nc(C#N)c(N3CCN(c4ccccc4)CC3)o2)cc1 was read as CHO-K1 Ca antag 9, CHRM1 antagonist 29*, M1 ag -1, M1 ag parental 0, M1 PAM -15 and CHO-K1 Ca PAM -10.
`Cc1cc(Cl)cc2sc(=S)[nH]c12` gave CHO-K1 Ca antag -15, CHRM1 antagonist -21, M1 ag 3, M1 ag parental 3, M1 PAM 6 and CHO-K1 Ca PAM 12.
`Cc1ccc2c(c1)N(CC(=O)OCC(=O)NCc1ccccc1)C(=O)CO2` gave CHO-K1 Ca antag -23, CHRM1 antagonist -2, M1 ag -3, M1 ag parental 2, M1 PAM 4 and CHO-K1 Ca PAM 23.
`O=C(COC(=O)COc1cccc(C(F)(F)F)c1)NC1CCCC1` gave CHO-K1 Ca antag -2, CHRM1 antagonist -9, M1 ag 1, M1 ag parental 1, M1 PAM 7 and CHO-K1 Ca PAM -10.
CCOc1ccccc1NC(=O)CN1CCCCCC1 was read as CHO-K1 Ca antag -31, CHRM1 antagonist 26*, M1 ag -10, M1 ag parental 0, M1 PAM -15 and CHO-K1 Ca PAM -10.
For CN1CCN(CCCNC(=O)c2cc3c(=O)n(C)c4ccccc4c3s2)CC1 the results were CHO-K1 Ca antag 29*, CHRM1 antagonist 20, M1 ag -8, M1 ag parental 0, M1 PAM -14 and CHO-K1 Ca PAM -7.
COc1ccc(/C=C/c2nc(-c3ccccc3)cc(=O)[nH]2)cc1 was read as CHO-K1 Ca antag 0, CHRM1 antagonist -8, M1 ag 0, M1 ag parental 1, M1 PAM 10 and CHO-K1 Ca PAM 7.
CSc1ccc(CN2CCN(Cc3ccc([N+](=O)[O-])cc3)CC2)cc1 was read as CHO-K1 Ca antag -12, CHRM1 antagonist 41*, M1 ag -7, M1 ag parental 9, M1 PAM -26 and CHO-K1 Ca PAM -4.

Source: PubChem BioAssay
